Measurements: the supplement of paper PMC12636033
± gives the standard deviation of the averaged measurements. In all, about 33,000 sequences were measured (“E-score (rank enrichment, -0.5 to 0.5)”: median about -0.0068, highest 2% from about 0.24 on). Many of the other results were omitted from the sample, so the highest values are more common in it than they were.

What follows are sequences tested on muMax20 (Max(13-93) K31hArg/K57hArg, M65Nle) (assay: PBM 8-mer E-score (E-score (rank enrichment, -0.5 to 0.5)); higher = stronger preferential binding).
Procedure: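 Protein binding microarray (universal PBM chip covering all 10-mers in fixed probe flanks) with chemically synthesized human Max(13-93) bHLH-LZ analogs (not full-length Max) bearing noncanonical residues (hArg, Tha, Aib, Nle at 65) and aromatic Cys staples. Read-out per 8-mer (and its reverse complement): E-score (rank-based enrichment, -0.5 to 0.5) and Z-score of median probe intensity.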

| Sequence | PBM 8-mer E-score |
| --- | --- |
| TAATGTGA | 0.262 ± 0.065 |
| CAACAAAA | 0.0937 ± 0.037 |
| GTAGACAA | 0.173 ± 0.061 |
| ACCACTAG | 0.0698 ± 0.15 |
| CAAGCATG | 0.134 ± 0.038 |
| CCCTTGTA | 0.0442 ± 0.13 |
| AAAGATAG | 0.0409 ± 0.14 |
| CAGTGCTA | -0.08 ± 0.053 |
| ACGTGTAA | 0.327 ± 0.048 |
| CGTGCACA | 0.098 ± 0.028 |
| AAATGTGT | 0.175 ± 0.1 |
| ATACCTAC | 0.129 ± 0.12 |
| GTGTGATA | 0.154 ± 0.018 |
| AACCATTG | -0.0386 ± 0.14 |
| CCGTGCGC | -0.143 ± 0.07 |
| GGTGAAGA | -0.0661 ± 0.032 |
| ATTTATTA | 0.132 ± 0.06 |
| GTCCTGAA | -0.111 ± 0.053 |
| ATAACCGG | -0.0406 ± 0.073 |
| CTGGAAGA | 0.0596 ± 0.037 |
| AGAACTCC | -0.0617 ± 0.081 |
| CAAATGGA | -0.0819 ± 0.12 |
| ACTTTCTG | -0.00396 ± 0.12 |
| AAGATAAT | 0.239 ± 0.051 |
| ACGGGAGT | 0.0635 ± 0.097 |

| Sequence | PBM 8-mer E-score |
| --- | --- |
| CAACTTGG | -0.0581 ± 0.1 |
| CTTCTACC | 0.00215 ± 0.038 |
| CAAAAGGC | 0.0129 ± 0.021 |
| ACGTTTGA | 0.254 ± 0.015 |
| AACGTGCG | 0.129 ± 0.053 |
| ACCAAAAT | 0.168 ± 0.03 |
| AGCATGTA | 0.228 ± 0.034 |
| CAGATCCG | -0.166 ± 0.073 |
| ATTAACTC | 0.173 ± 0.0096 |
| GCGGATAA | -0.0466 ± 0.033 |
| ATCCTTGG | -0.0154 ± 0.11 |
| CCTGCCCC | -0.167 ± 0.078 |
| ACGAAAAA | 0.181 ± 0.01 |
| CGCTCGCA | -0.00112 ± 0.055 |
| AATGAAAT | 0.0911 ± 0.04 |
| TCAATAAA | 0.114 ± 0.043 |
| CGTGTATC | 0.238 ± 0.025 |
| ACGTGTTG | 0.299 ± 0.081 |
| ATATAAAC | 0.324 ± 0.045 |
| GAAGACGA | -0.0988 ± 0.065 |
| AATGAACT | -0.00523 ± 0.086 |
| ACGTGACT | 0.234 ± 0.088 |
| ACCGCGTC | -0.131 ± 0.011 |
| GTGATTAA | 0.256 ± 0.066 |
| GCGATTAA | 0.14 ± 0.13 |

| Sequence | PBM 8-mer E-score |
| --- | --- |
| CACCCCTC | 0.11 ± 0.013 |
| AATGAAAA | 0.13 ± 0.0019 |
| CATATACC | 0.0712 ± 0.07 |
| AAAACATG | 0.279 ± 0.027 |
| CTTGAGTC | -0.0129 ± 0.11 |
| AACAAAAT | 0.275 ± 0.03 |
| CACATGTG | 0.418 ± 0.015 |
| ATGCATGG | 0.132 ± 0.097 |
| ACTAACAC | 0.0454 ± 0.029 |
| CCATGCTC | 0.0121 ± 0.13 |
| TATATTAA | 0.179 ± 0.025 |
| AATATAAT | 0.156 ± 0.065 |
| CTACTAAC | 0.237 ± 0.013 |
| CTCAAACA | 0.079 ± 0.12 |
| GATCCCGA | -0.329 ± 0.0063 |
| ACACGAAC | 0.122 ± 0.011 |
| GTACAAGA | 0.119 ± 0.012 |
| CTCTCTCA | -0.0954 ± 0.052 |
| ATAAACTG | 0.0137 ± 0.077 |
| AGACAATA | 0.2983 ± 0.00038 |
| ACTATTAT | 0.204 ± 0.056 |
| GCCACCCC | -0.0921 ± 0.047 |
| ATAATGAC | 0.122 ± 0.01 |
| CAACAATC | 0.0661 ± 0.052 |
| ATACATAA | 0.255 ± 0.032 |

| Sequence | PBM 8-mer E-score |
| --- | --- |
| TATTAATA | 0.288 ± 0.051 |
| CGGTTCCA | -0.282 ± 0.0036 |
| AAATGTAA | 0.157 ± 0.049 |
| CCTTTCCA | 0.0937 ± 0.037 |
| ATCAACAT | 0.241 ± 0.022 |
| GCATGTCC | 0.00639 ± 0.093 |
| CTATCATA | 0.208 ± 0.054 |
| CATATAAA | 0.329 ± 0.056 |
| ACATGTCA | 0.0739 ± 0.079 |
| CTGTGAGC | -0.113 ± 0.058 |
| CATCCGGC | -0.291 ± 0.032 |
| ACGTATCT | 0.0322 ± 0.12 |
| TAGAAGAA | -0.0576 ± 0.025 |
| CCCCCTCG | -0.0378 ± 0.01 |
| GTATTGAA | 0.209 ± 0.047 |
| AAACATAG | 0.126 ± 0.018 |
| GAATACCA | 0.121 ± 0.025 |
| CCGTGTCA | -0.0799 ± 0.0084 |
| TCTTGAAA | 0.0967 ± 0.01 |
| CGCAACAA | 0.257 ± 0.049 |
| CCTCTCTC | -0.045 ± 0.086 |
| CTACATTC | 0.0325 ± 0.15 |
| AAACACGT | 0.342 ± 0.016 |
| ATAAAACG | 0.194 ± 0.02 |
| TGGGAAAA | 0.0021 ± 0.034 |

| Sequence | PBM 8-mer E-score |
| --- | --- |
| GAGTGACC | -0.141 ± 0.015 |
| ACCTGTTC | 0.0511 ± 0.016 |
| AGAAATAA | 0.259 ± 0.097 |
| ACTTGATG | 0.0184 ± 0.013 |
| GATGCTGC | -0.0878 ± 0.08 |
| ATCATAAT | 0.288 ± 0.047 |
| AACTACAA | 0.0818 ± 0.066 |
| AGTTATAA | 0.181 ± 0.096 |
| AATCTTTG | 0.0923 ± 0.013 |
| CTGCCTTC | -0.136 ± 0.047 |
| ATGATTGA | 0.127 ± 0.063 |
| ACGTGCAC | 0.334 ± 0.11 |
| ACATGAAG | 0.0775 ± 0.23 |
| AAAACCTA | 0.269 ± 0.0045 |
| GGCGGGGA | 0.245 ± 0.082 |
| ATTAAACC | 0.164 ± 0.03 |
| ACGAGTGA | -0.0322 ± 0.14 |
| ACATATAC | 0.159 ± 0.052 |
| CTTTTAGC | 0.0351 ± 0.039 |
| GGGCAAAA | -0.107 ± 0.024 |
| TCTCCGAA | -0.233 ± 0.047 |
| CACGTGGG | 0.447 ± 0.062 |
| ATATAAAA | 0.317 ± 0.064 |
| AGTACATA | 0.147 ± 0.081 |
| CCTGAAAG | 0.0218 ± 0.0043 |

| Sequence | PBM 8-mer E-score |
| --- | --- |
| AGACATAT | 0.29 ± 0.014 |
| AACCCATC | -0.108 ± 0.085 |
| AACTGGCG | -0.0858 ± 0.061 |
| AACATGCA | 0.206 ± 0.1 |
| AGATATAT | 0.176 ± 0.023 |
| AGCCCAAG | -0.08 ± 0.11 |
| TAGTATGA | 0.247 ± 0.067 |
| ACGTTTAT | 0.0742 ± 0.017 |
| AATGCAAC | 0.197 ± 0.047 |
| TCACTCAA | 0.0768 ± 0.022 |
| CTTGAAAA | 0.117 ± 0.035 |
| CCAAGTGG | -0.15414 ± 2.1e-05 |
| ATGCGATA | -0.0659 ± 0.018 |
| AACCACGT | 0.369 ± 0.057 |
| GATAGAGC | -0.15 ± 0.001 |
| TGTGAAAA | 0.289 ± 0.071 |
| AACGCCCA | -0.077 ± 0.015 |
| TAAAAACA | 0.171 ± 0.018 |
| GGTACCTA | -0.105 ± 0.16 |
| GTGTATAA | 0.1625 ± 0.0011 |
| GATATAAA | 0.139 ± 0.03 |
| ACATACAA | 0.137 ± 0.076 |
| ACGTGACC | 0.302 ± 0.02 |
| AAACGTGT | 0.169 ± 0.1 |
| ACCATGCA | 0.28 ± 0.096 |

| Sequence | PBM 8-mer E-score |
| --- | --- |
| ATGCCCGG | -0.241 ± 0.076 |
| GCCTCGAC | -0.225 ± 0.022 |
| GCTCCCCA | 0.128 ± 0.042 |
| GATACATA | 0.204 ± 0.044 |
| GAAATACA | 0.132 ± 0.063 |
| CTGTGAAA | 0.0471 ± 0.025 |
| CCATTAAC | 0.239 ± 0.015 |
| AGCTCTTG | 0.00816 ± 0.055 |
| GACGTAAC | 0.0633 ± 0.061 |
| AACATATG | 0.136 ± 0.027 |
| AATAGAAC | 0.0563 ± 0.077 |
| CAGAGCCA | -0.17 ± 0.01 |
| TCATATAA | 0.227 ± 0.06 |
| ACGTGGAA | 0.195 ± 0.017 |
| AGCCCCTC | 0.0302 ± 0.046 |
| ATACATCA | 0.21 ± 0.061 |
| CCACGTGC | 0.463 ± 0.03 |
| AGATGCAG | -0.0831 ± 0.013 |
| ATGCAATC | 0.126 ± 0.089 |
| AACAAATA | 0.24 ± 0.0093 |
| AAACAATA | 0.234 ± 0.038 |
| GACAAATC | 0.0884 ± 0.12 |
| GGGCCACA | -0.0874 ± 0.078 |
